High-throughput results (PubChem BioAssay)
DRD3 agonist: agonists of human D3 dopamine receptor | D3R DiscoveRx beta-arrestin cells, luminescence, 90 min | max activation, % | hit rate 0.58% among 410,000 | AID 652048; in the data active means max activation above about 30%
Target sequence (P35462 whole entry, looked up): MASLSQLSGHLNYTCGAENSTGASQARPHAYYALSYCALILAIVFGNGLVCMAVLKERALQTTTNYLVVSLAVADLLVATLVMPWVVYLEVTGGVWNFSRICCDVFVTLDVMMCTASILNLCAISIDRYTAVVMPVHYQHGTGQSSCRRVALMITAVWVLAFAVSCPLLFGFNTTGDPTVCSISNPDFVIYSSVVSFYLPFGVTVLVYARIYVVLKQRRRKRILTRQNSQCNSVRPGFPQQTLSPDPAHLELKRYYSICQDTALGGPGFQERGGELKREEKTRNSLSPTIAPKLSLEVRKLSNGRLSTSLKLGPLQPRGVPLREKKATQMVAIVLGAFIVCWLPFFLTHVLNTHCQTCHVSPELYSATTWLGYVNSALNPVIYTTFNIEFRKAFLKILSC
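Cells at 1500/well, incubated overnight, then treated with pinned compounds (dopamine as control) for 90 min at 37 degrees C. DiscoveRx reagent added for 30 - 60 minutes at room temperature; luminescence read.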
TGFb SMAD3 inh: blocks TGF-b signaling; HepG2 CAGA-GFP TGF-b/SMAD3 reporter, GFP fluorescence, 18 h; TGF-beta stimulated, 500 pg/mL final; Potency, µM (highest dose often 46.1 µM), actives largely listed as inhibitors; hit rate 1.2% among 410,000; AID 588855; further: nearly all actives have a fitted effect of over 65% in size
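Inhibition of TGF-beta-driven CAGA-GFP reporter expression in HEPG2 cells is measured by cellular GFP fluorescence after 18 h stimulation with 500 pg/mL recombinant TGF-beta in 1% FBS medium at 37 degrees C.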
ATXN2 expr inh: reduces ATXN2 reporter expression in HEK-293 cells. HEK-293 ATXN2-luciferase reporter, luminescence, 24 h. Potency, µM (top dose mostly 57 µM), hits mostly inhibitors. hit rate 0.72% among 360,000. AID 1745845; further: nearly all actives have a fitted effect of over 55% in size
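ATXN2-luciferase reporter cells (luciferase flanked by upstream and downstream ATXN2 gene portions) were treated 24 h at 37 °C with compounds at up to 57 uM. SteadyGlo luminescence gave expression; GF-AFC fluorescence gave viability.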
ATXN viability: viability counter-screen for ATXN expression inhibitors. S2 cells (HEK-293 line with an ATXN2-luciferase reporter) viability, CellTiter-Fluor protease fluorescence, 24 h. Potency, µM (titrated, usually from 56.7 µM), hits mostly cytotoxic. hit rate 0.49% among 400,000; further: nearly all actives have a fitted effect of over 40% in size
DRD3 antagonist: blocks the human D3 dopamine receptor; P35462; D3R cells, DiscoveRx beta-arrestin luminescence, antagonist mode; hits give low values; max response, negative = inhibition, %; hit rate 2.5% among 360,000; AID 652054; in the data active means max response below about -50%; inconclusive means no clear call, values can overlap the other calls
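Cells expressing the human receptor were seeded at 1500 cells/well, incubated overnight at 37 degrees C in 5% CO2, then exposed to library compounds with dopamine controls for 90 minutes at 37 degrees C before luminescent detection.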
HepG2 viability: counter-screen for TGF-b inhibitors: cytotoxicity in HepG2 cells; HepG2 CAGA-GFP viability, ATP luminescence, 18 h; Potency, µM (top dose mostly 46.1 µM), most hits filed as cytotoxic; hit rate 0.76% among 410,000; AID 588856
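CellTiter-Glo luminescence gave cytotoxicity after 18 hours at 37 degrees C. The cells were HepG2 CAGA-GFP in 1% FBS DMEM, stimulated with 500 pg/mL TGF-beta after compound addition. %Activity was normalised to no-cell wells (complete cell-killing) and DMSO (no toxicity), and curves were fitted and classified.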
Of the large screens only hits and unclear results are named; the others gave an inactive call; ! = not active in a repeat. Sampled rows, rich in hits. Any-hit rate of the full collection: about 4.8%. Unless noted, the call rests on the fitted dose curve; in most records, active means well fitted curve in the direction sought with a large enough effect; inconclusive means small, poorly fitted or top-dose-only effect, or another doubt; inactive means no such curve, though single readings can be large; an effect the other way counts as inactive or inconclusive.

CCc1cc(C(=O)NNC(=S)Nc2ccccc2C)cs1	TGFb SMAD3 inh inconclusive, DRD3 antagonist -97
CC(/C=N/Nc1nc(N2CCCCC2)nc(N2CCCCC2)n1)=C\c1ccccc1	DRD3 agonist 39.3, ATXN2 expr inh inconclusive, ATXN viability inconclusive
Cc1ccc(SCCNC(=O)CN(c2ccccc2)S(=O)(=O)N(C)C)cc1	TGFb SMAD3 inh inconclusive (no result: DRD3 antagonist)
CC(CN1CCCCC1)NC(=O)c1scnc1-c1ccccc1 (configuration not stated)	DRD3 antagonist -84
C#CCOCCOCCOCCNc1nc(N2CCN(C(=O)[C@H]([C@@H](C)O)n3cc(CCCCN)nn3)CC2)nc(N2CCN(C(=O)[C@H](CCCCN)n3cc(CC(C)O)nn3)CC2)n1 (some centres not stated)	DRD3 antagonist -52.4
Cc1ccc(S(=O)(=O)Nc2ccc(-c3nc4ccc(C)cc4s3)cc2)cc1	TGFb SMAD3 inh inconclusive, HepG2 viability 10µM
S=c1[nH]nc(-c2ccc(Cl)cc2)n1/N=C/C=C/c1ccco1	DRD3 antagonist -79.8
CC(NC(=O)Cn1ccc2cc(S(=O)(=O)N3CCCCCC3)ccc21)c1ccccc1 (configuration not stated)	ATXN2 expr inh inconclusive, ATXN viability inconclusive (no result: DRD3 antagonist)
COc1cc(C=C(C#N)c2ccc([N+](=O)[O-])cc2)ccc1O	ATXN viability inconclusive, DRD3 antagonist -52 (no result: ATXN2 expr inh)
COc1ccc(N2CCN(Cc3nc4scc(-c5ccccc5)c4c(=O)[nH]3)CC2)cc1	none
COc1cc2c(-c3ccc4cc[nH]c4c3)c(-c3ccsc3)oc(=O)c2cc1OC	DRD3 agonist 52, TGFb SMAD3 inh inconclusive
O=C(c1ccccc1)c1coc2ccc(O)c(Cl)c12	DRD3 antagonist -52
COc1ccc(-c2oc3ccccc3c(=O)c2OC(=O)c2ccc(C)cc2)cc1	none
CCOC(=O)C1CCCN(C(=O)c2cnn(-c3ncc4c(n3)-c3ccccc3CC4)c2C)C1 (configuration not stated)	none (no result: DRD3 agonist, TGFb SMAD3 inh, ATXN2 expr inh, DRD3 antagonist, HepG2 viability)
Cc1ccc(C2CC(=O)N3CN(Cc4ccco4)CSC3=C2C#N)cc1 (configuration not stated)	DRD3 antagonist -59
C[C@]12CC[C@@H]3c4ccc(O)cc4CC[C@H]3[C@@H]1CC[C@@H]2OC(=O)CCC1CCCC1	DRD3 agonist 44.8!
COc1ccc(NC(=O)c2c(NCc3sccc3C)sc3c2CCCCC3)c(OC)c1	TGFb SMAD3 inh inconclusive, ATXN2 expr inh inconclusive (no result: ATXN viability, DRD3 antagonist)
Fc1cccc(CCN2CCNC[C@H]2Cc2cccc3ccccc23)c1	TGFb SMAD3 inh 16µM, ATXN viability inconclusive, HepG2 viability 16µM
CCc1ccc(NC(=O)N(CCCN2CCOCC2)C(C)c2cc3cccc(OC)c3o2)cc1 (configuration not stated)	ATXN viability inconclusive, DRD3 antagonist -53
CC1(C)Cc2ccccc2-c2nnc(-c3ccco3)n21	DRD3 antagonist -52
O=C(Cn1c(-c2cccs2)cc2ccccc21)NCCCN1CCN(c2cccc(Cl)c2)CC1	TGFb SMAD3 inh 13µM, ATXN2 expr inh inconclusive, ATXN viability inconclusive (no result: DRD3 antagonist)
CC(C)C(=O)Nc1cccc(S(=O)(=O)NC2=NCCC2)c1	DRD3 antagonist inconclusive (no result: ATXN2 expr inh)
O=C(c1ccccc1)N1CCN(C(=O)c2cccnc2)CC1	none (no result: ATXN2 expr inh)
O=C1N(CN2CCN(c3cccc(Cl)c3)CC2)c2ccccc2C12OCCCO2	DRD3 antagonist -83
Cc1ccc(S(=O)(=O)/N=C(/NC(=S)Nc2ccccc2)c2ccccc2)cc1	none
COc1ccc(-c2ccc(OC)c(C3C4C=CCC(C)C4C(=O)N3Cc3ccccc3)c2)cc1OC (configuration not stated)	none (no result: DRD3 agonist, ATXN2 expr inh, ATXN viability, DRD3 antagonist)
CC(C)c1ccc(NC(=O)C2(C)Cc3c(-c4ccc(C(N)=O)cc4)ccnc3O2)cc1 (configuration not stated)	DRD3 antagonist -54
Fc1ccc(NC(=S)NC2CCN(Cc3ccccc3)CC2)cc1	DRD3 antagonist -55 (no result: ATXN2 expr inh)
COc1cccc(NC(=O)CSc2nccn2Cc2ccc3c(c2)OCO3)c1	none (no result: DRD3 antagonist)
Cc1ccc(S(=O)(=O)N2CCCc3cc(NS(=O)(=O)c4cc(F)ccc4F)ccc32)cc1	TGFb SMAD3 inh inconclusive, ATXN2 expr inh inconclusive, ATXN viability inconclusive (no result: DRD3 antagonist)
CCCn1c(Nc2nc3ccccc3n2C)nc2ccccc21	ATXN2 expr inh inconclusive, ATXN viability inconclusive, DRD3 antagonist -101.9, HepG2 viability 7.08µM
COc1cc2c3nnc(-c4ccc(F)cc4)c-3cn(Cc3ccccc3F)c2cc1OC	ATXN2 expr inh 20µM, HepG2 viability 8.91µM
COc1cc(OC)c(Nc2nc3ccccc3c3nncn23)cc1Cl	none (no result: DRD3 antagonist)
CCOc1ccccc1NC(=O)Nc1ccc2nc(N3CCN(C)CC3)cc(C)c2c1	TGFb SMAD3 inh inconclusive, ATXN2 expr inh inconclusive, HepG2 viability 7.9µM (no result: ATXN viability, DRD3 antagonist)
CCNC(=O)N(CC)C[C@H]1N[C@@](Cc2ccccc2)(C(=O)OC)[C@H]2C(=O)N(Cc3ccccc3)C(=O)[C@@H]12	none
COc1ccc(Cl)cc1NC(=O)Cn1c(=O)n2nc(-c3ccccc3)nc2c2ccccc21	none (no result: ATXN2 expr inh, ATXN viability, DRD3 antagonist)
CCCC(=O)Nc1cc(C)c(O)c(-c2nc3ncccc3o2)c1	none (no result: DRD3 antagonist)
O=C(Nc1nc(-c2ccccn2)cs1)Nc1ccc(F)cc1F	TGFb SMAD3 inh inconclusive, ATXN2 expr inh 14µM, ATXN viability inconclusive
COC(=O)[C@@H]1CCCN1S(=O)(=O)Cc1ccccc1	none (no result: DRD3 agonist, ATXN2 expr inh, ATXN viability, DRD3 antagonist)
CCOC(=O)N1CCC(NC(=O)CSCc2nc(-c3ccc(OCC)cc3)oc2C)CC1	none
COc1cccc(-c2nc(CS(=O)(=O)CC(=O)NCCc3ccc(Cl)cc3)c(C)o2)c1	TGFb SMAD3 inh 11µM (no result: ATXN2 expr inh, ATXN viability, DRD3 antagonist)
CCOc1ccc(-c2c(C(=O)N/N=C/c3sccc3C)nnn2-c2nonc2N)cc1	ATXN viability inconclusive
COC(=O)C1=C(C)N(Cc2ccccc2)C(=NCc2cccc(Cl)c2)N[C@H]1c1ccccc1	TGFb SMAD3 inh inconclusive, ATXN2 expr inh inconclusive, ATXN viability 35µM
Cc1n[nH]c(=S)n1/N=C/c1ccccc1OCc1ccc(Cl)cc1Cl	DRD3 agonist 30.8, ATXN2 expr inh inconclusive, ATXN viability inconclusive
CC1CC=CC2C1C(=O)N(Cc1ccccc1)C2c1ccc(F)c(Br)c1 (configuration not stated)	TGFb SMAD3 inh inconclusive (no result: DRD3 agonist, ATXN2 expr inh, ATXN viability, DRD3 antagonist)
Cc1ccc2nc(N)[nH]c(=O)c2c1Sc1ccncc1	ATXN2 expr inh 13µM (no result: TGFb SMAD3 inh, DRD3 antagonist, HepG2 viability)
COc1ccc(NC(=O)C2CCCN(c3nnc(C)c4c(C)n(-c5ccccc5)nc34)C2)cc1Cl (configuration not stated)	TGFb SMAD3 inh 16µM, ATXN2 expr inh 13µM, ATXN viability 11µM, HepG2 viability 18µM (no result: DRD3 antagonist)
